Test [1] in a line: Primary qHTS for inhibitors of nuclear receptor binding SET domain protein 2 (NSD2) in an RCH-ACV wild type WT cells (2C) (AID 1645877). Also: nearly all actives have a fitted effect of over 70% in size. Also: potency is read from the fitted curve at half-maximal effect. As to activity change, negative = cell killing: % is scaled to controls: 0 for no effect and ±100 for the full control effect. On the technique in general: qHTS replaces the single test concentration by a dilution series.
Test [2] concerns the target Glutathione peroxidase 1 (Homo sapiens) (UniProt P07203). The experiment in a line: Primary qHTS Assay for Inhibitors of Recombinant Selenoprotein Glutathione Peroxidase 1 (GPX1) (AID 1845191). Also: nearly all actives have a fitted effect of over 65% in size. As to activity, negative = inhibition: % is scaled to controls: 0 for no effect and ±100 for the full control effect. The procedure, abridged: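 GR-coupled readout: NADPH consumption tracked by fluorescence, ex 340/em 450 nm, at t=0 and after 15 min at RT. Final mix 10 nM GPX1, 1 mM GSH, 0.5 mM CHP, 0.5 mM NADPH, 100 nM GR, 0.01% BSA, following 30 min enzyme–compound preincubation.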

Test [3] addresses Phospholipid hydroperoxide glutathione peroxidase GPX4 (Homo sapiens) (UniProt P36969). Put plainly: Primary qHTS Assay for Inhibitors of Recombinant Selenoprotein Glutathione Peroxidase 4 (GPX4) (AID 1845192). Also: nearly all actives have a fitted effect of over 65% in size. As to activity change, negative = inhibition: series mostly up to about 50 µM; % is scaled to controls: 0 for no effect and ±100 for the full control effect. The method, boiled down: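 Steps: GPX4 plus compound, 30 min RT; add GR/GSH/NADPH master mix; start with cumene hydroperoxide; read 340/450 nm fluorescence at 0 and 15 min. Finals were 200 nM GPX4, 1 mM GSH, 0.5 mM CHP, 0.5 mM NADPH, 100 nM GR.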

Test [4] has as its target Luciferin 4-monooxygenase (Photinus pyralis) (UniProt P08659). The experiment in a line: Primary firefly luciferase (FLuc) qHTS assay for identification of artifact compounds. (AID 1845220). Also: nearly all actives have a fitted effect of over 60% in size.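 As to activity change, negative = inhibition: series mostly up to about 54 µM; plate controls were DMSO vehicle for no effect and no enzyme for full effect.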 The procedure, abridged:
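Titrated compounds were incubated 15 min at RT, protected from light, with luciferin and ATP at 10 uM; reaction started with 10 nM FLuc, luminescence imaged at 5 min, and concentration-response fitted by Hill equation.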

Test [5] can be described thus: Primary fluorescence-based thiol-reactive (MSTI) qHTS assay for identification of artifact compounds. (AID 1845221).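 Also: series mostly up to about 54 µM; thiol-reactive compounds lower the probe fluorescence signal; nearly all actives have a fitted effect of over 65% in size.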 The method, boiled down: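 Curve-fitted percent inhibition (4-parameter Hill) derived from fluorescence, Ex 525/Em 598 nm, scaled with Acetyl-MSTI and MSTI; 1 h incubation at room temperature.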
In test [6] the test system is Nanoluciferase (engineered Oplophorus gracilirostris luciferase). Put plainly: Primary Nanoluciferase (NLuc) qHTS assay for identification of artifact compounds. (AID 1845222).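 Also: NLuc secreted into diluted conditioned medium of S16 cells; series mostly up to about 54 µM; 0% = DMSO and -100% = no enzyme.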 The procedure, abridged: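 qHTS format, against NLuc in S16 cell-conditioned medium. Nano-Glo substrate 1:100 was added after 15 min at room temperature. Luminescence was taken after a further 5 min.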

The nature of test [7]: Primary redox qHTS assay for identification of artifact compounds. (AID 1845223).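 Also: 0% = DMSO and 100% = reference compound.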 The method, boiled down:
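Redox-cycling detection via DTT (250 uM final) oxidation coupled to Amplex Red (25 uM)/HRP (250 mU/mL) in HBSS. 15 min preincubation plus 30 min after DTT, room temperature. Ex/Em 525/598 nm; 4-parameter Hill fit against DMSO and 10 uM DA3003.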

Structures are written as SMILES. Unmarked numbers belong to inactive results. Records with an inconclusive call do not appear. Active and inactive are the calls of the source. Calls follow the shape of the dose curve; as a rule, active = well fitted curve in the direction sought with a large enough effect; inconclusive = small, poorly fitted or top-dose-only effect, or another doubt; inactive = no such curve, though single readings can be large; an effect the other way counts as inactive or inconclusive. Where a SMILES comes first, the peptide text is derived from it. [ ]: non-standard residue; d: D form. dPhe(4-Cl) = N[C@H](Cc1ccc(Cl)cc1)C(=O)O; d2Nal = N[C@H](Cc1ccc2ccccc2c1)C(=O)O; dCit = NC(=O)NCCC[C@@H](N)C(=O)O; d3Pal = N[C@H](Cc1cccnc1)C(=O)O

Sequence of Glutathione peroxidase 1 (Homo sapiens) (P07203 whole entry, looked up): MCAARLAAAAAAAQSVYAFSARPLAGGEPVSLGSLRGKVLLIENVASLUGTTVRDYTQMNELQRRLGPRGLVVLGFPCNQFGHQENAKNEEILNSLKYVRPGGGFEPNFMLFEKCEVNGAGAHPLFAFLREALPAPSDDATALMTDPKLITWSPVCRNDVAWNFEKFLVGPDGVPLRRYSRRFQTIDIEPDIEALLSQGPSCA
Sequence of Phospholipid hydroperoxide glutathione peroxidase GPX4 (Homo sapiens) (P36969 whole entry, looked up): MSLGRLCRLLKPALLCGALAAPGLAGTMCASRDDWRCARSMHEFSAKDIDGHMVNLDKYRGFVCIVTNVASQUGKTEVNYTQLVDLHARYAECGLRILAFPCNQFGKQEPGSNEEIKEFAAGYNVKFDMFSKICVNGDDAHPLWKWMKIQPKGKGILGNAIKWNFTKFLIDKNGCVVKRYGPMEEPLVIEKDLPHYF

With `CC(C)(C)c1cc(Br)cc([C@H](CC(=O)O)NC(=O)CNC(=O)c2cc(O)cc(NC3=NCC(O)CN3)c2)c1` (stereo not given in full), the Potency result in test [1], in test [2], in test [3], in test [4], in test [5] and in test [6] was “inactive” in each case. For the same compound, the Potency result in test [7] was “inactive”.
Consider `CC(C)c1nnc(-c2ccc(-c3ccccc3)nc2)n1-c1cccc2nonc12`, for which the Potency entry in test [1], in test [2], in test [3], in test [4], in test [5] and in test [6] was “inactive” in each case. In addition, the Potency result in test [7] was “inactive”.
With `CC(C)=CCC[C@](C)(O[C@@H]1O[C@H](CO)[C@@H](O)[C@H](O)[C@H]1O)[C@H]1CC[C@]2(C)[C@@H]1[C@H](O)CC1[C@@]3(C)CC[C@H](O)C(C)(C)C3[C@@H](O[C@@H]3O[C@H](CO)[C@@H](O)[C@H](O)[C@H]3O[C@@H]3OC[C@@H](O)[C@H](O)[C@H]3O)C[C@]12C` (stereo not given in full), in test [1], the activity change, negative = cell killing is -29.2% [at 9.23 µM]. For the same compound, the Potency result in test [2] and in test [3] was “inactive” each time. Besides, in test [4], the activity change, negative = inhibition is -4.76% [at 11.6 µM]. Also, the activity change, negative = thiol reactive in test [5] is 136% [at 11.5 µM]. In test [6], the activity, negative = inhibition was -0.941% [at 11.6 µM]. In addition, the redox activity (% of DA3003) in test [7] was 12.7% [at 11.5 µM].
Turning to `OCCc1ccc(O[C@@H]2O[C@H](CO)[C@@H](O)[C@H](O)[C@H]2O)cc1`, the Potency entry in test [1], in test [2], in test [3], in test [4], in test [5] and in test [6] was “inactive” throughout. In addition, the Potency result in test [7] is “inactive”.
Take `CCCC(=O)C1CCN(c2ncnc3c2CN(C(=O)c2ccc(-c4ccccc4)cc2)CC3)CC1`: the Potency in test [1] is 20.5 µM (active). For the same compound, the Potency result in test [2], in test [3], in test [4], in test [5], in test [6] and in test [7] was “inactive” throughout.
Take `CCCOC(c1cc2nccc(C(=O)O)c2[nH]1)c1ccccc1Cl` (stereo not given): the Potency entry in test [1], in test [2], in test [3], in test [4], in test [5] and in test [6] was “inactive” in each case. In addition, the Potency result in test [7] is “inactive”.
On to `CN(C)CC1CCOC1(c1ccccc1)c1ccccc1` (stereo not given), for which the Potency entry in test [1], in test [2], in test [3], in test [4], in test [5] and in test [6] was “inactive” each time. Besides, in test [7], the Potency entry was “inactive”.
Consider `COc1cc(O)cc(C)c1C(=O)O[C@H]1[C@@H](OC(C)=O)[C@H](n2ccc(=O)[nH]c2=O)O[C@@H]1CO`, for which the Potency entry in test [1], in test [2], in test [3], in test [4], in test [5] and in test [6] was “inactive” throughout. In addition, the Potency result in test [7] was “inactive”.
`CC(C)(C)Nc1nc2cc(Cl)c(Cl)cc2nc1S(C)(=O)=O`: the Potency in test [1] is 0.409 µM (active). Besides, the Potency result in test [2], in test [3], in test [4], in test [5], in test [6] and in test [7] was “inactive” throughout.
With `O=C(CN1C(=O)C2(CCCC2)NCC1c1cc(F)cc(F)c1)Nc1ccc2c(c1)CC1(C2)C(=O)Nc2ncccc21` (stereo not given), the Potency result in test [1], in test [2], in test [3], in test [4], in test [5] and in test [6] was “inactive” in each case. Besides, in test [7], the Potency entry is “inactive”.
As for `COC1CC(O[C@H]2CC[C@@]3(C)C(CCC4C3[C@H](OC(C)=O)[C@@H](OC(=O)/C=C/c3ccccc3)[C@]3(C)C(C(C)=O)CC[C@]43O)C2)OC(C)C1OC1CC(OC)C(OC2CC(OC)C(OC3OC(C)C(OC4OC(CO)C(O)C(O)C4O)C(OC)C3O)C(C)O2)C(C)O1` (stereo not given in full), in test [1], the activity change, negative = cell killing is -29.1% [at 9.23 µM]. Besides, the outcome is “inactive [at 9.52 µM]” in test [2] and “inactive [at 11.6 µM]” in test [4]. In addition, the activity change, negative = inhibition in test [3] was -9.21% [at 9.73 µM]. For the same compound, the activity change, negative = thiol reactive in test [5] was 2.39% [at 11.5 µM]. Besides, in test [6], the activity, negative = inhibition is -1.88% [at 11.6 µM]. The redox activity (% of DA3003) in test [7] was -6.18% [at 11.5 µM].
With `CC(=O)N[C@@H](CCCCN)C(=O)N(C)[C@@H](CC(C)C)C(=O)N[C@H](C(=O)N(C)[C@@H](Cc1ccccc1)C(=O)N[C@H](Cc1ccccc1)C(N)=O)C(C)C`, the values for the outcome in test [1] and in test [3] were “inactive [at 4.96 µM]” and “inactive [at 4.52 µM]”, respectively. The results for the activity, negative = inhibition in test [2] and in test [6] were 0.986% [at 4.49 µM] and 2.14% [at 6.45 µM], respectively. In addition, in test [4], the activity change, negative = inhibition is 1.94% [at 6.45 µM]. Moreover, the activity change, negative = thiol reactive in test [5] was 50.7% [at 6.41 µM]. In addition, the redox activity (% of DA3003) in test [7] was -1.23% [at 6.41 µM].
Take `CC(O)CO[C@@H]1O[C@H](CO)[C@@H](O)[C@H](O)[C@H]1O` (stereo not given in full): the Potency result in test [1], in test [2], in test [3], in test [4], in test [5] and in test [6] was “inactive” each time. Moreover, the Potency result in test [7] is “inactive”.
Regarding `CS(=O)(=O)N1CCC(NC(=O)c2[nH]ncc2NC(=O)c2c(Cl)cccc2Cl)CC1`, the Potency in test [1] is 0.332 µM (active). In addition, the Potency result in test [2], in test [3], in test [4], in test [5] and in test [7] was “inactive” throughout.
As for `CCC(O)(C(=O)OCc1ccccc1NC(=O)CCC(=O)O)C(C)O` (stereo not given), the Potency result in test [1], in test [2], in test [3], in test [4], in test [5] and in test [6] was “inactive” in each case. In test [7], the Potency result is “inactive”.
For `Cc1cc(C(=O)N2CCCCc3ccccc32)ccc1CNC(=O)N1CCC[C@H]1C(=O)N(C)C`, the Potency entry in test [1], in test [2], in test [3], in test [4], in test [5] and in test [6] was “inactive” each time. Also, the Potency entry in test [7] is “inactive”.
Consider `CC1(C)CC[C@]2(C(=O)O)CC[C@]3(C)C(=CCC4[C@@]5(C)CC[C@H](O[C@@H]6O[C@H](C(=O)O)[C@@H](O[C@@H]7OC[C@@H](O)[C@H](O)[C@H]7O)[C@H](O)[C@H]6O)C(C)(C)C5CC[C@]43C)C2C1O` (stereo not given in full), for which the Potency entry in test [1], in test [2], in test [3], in test [4], in test [5] and in test [6] was “inactive” in each case. Further, the Potency result in test [7] is “inactive”.
As to `CC(=O)N[C@H](Cc1ccc2ccccc2c1)C(=O)N[C@H](Cc1ccc(Cl)cc1)C(=O)N[C@H](Cc1cccnc1)C(=O)N[C@@H](CO)C(=O)N[C@@H](Cc1ccc(O)cc1)C(=O)N[C@H](CCCNC(N)=O)C(=O)N[C@@H](CC(C)C)C(=O)N[C@@H](CCCN=C(N)N)C(=O)N1CCC[C@H]1C(=O)N[C@H](C)C(N)=O` (Ac-[d2Nal][dPhe(4-Cl)][d3Pal]SY[dCit]LRP[dA]-NH2), the Potency entry in test [1], in test [2], in test [3], in test [4], in test [5] and in test [6] was “inactive” throughout. In addition, the Potency result in test [7] is “inactive”.

The record behind these values is PubChem BioAssay (NCATS).
